Measured values as given in PubChem BioAssay (NCATS).
Results filed as inconclusive are left out. Active and inactive are the calls of the source. Calls follow the shape of the dose curve; as a rule, active = well fitted curve in the direction sought with a large enough effect; inconclusive = small, poorly fitted or top-dose-only effect, or another doubt; inactive = no such curve, though single readings can be large; an effect the other way counts as inactive or inconclusive.

Assays:
[1] = Quantitative High-Throughput drug screen in 47 multiple myeloma cell lines against the NCATS MIPE library collection: KMM1_JCRB cell viability assay (AID 1918960); also: nearly all actives have a fitted effect of over 30% in size
Summary of the method: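 Viability screen: myeloma cells (500/well) incubated 48 h at 37 °C, humidified 5% CO2, with pinned library compounds; CellTiter-Glo added, luminescence read; DMSO wells set 100%, medium-only wells 0%.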

[2] = Quantitative High-Throughput drug screen in 47 multiple myeloma cell lines against the NCATS MIPE library collection: KHM11_PLB cell viability assay (AID 1918962); also: nearly all actives have a fitted effect of over 35% in size
Summary of the method: (§1)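 qHTS of the MIPE 4.0 collection: 500 myeloma cells/well, 48 h drug exposure at 37C in 5% CO2, then CellTiter-Glo for 5 min at room temperature before luminescence reading.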

[3] = Quantitative High-Throughput drug screen in 47 multiple myeloma cell lines against the NCATS MIPE library collection: JIM3_ECACC cell viability assay (AID 1918963; also: nearly all actives have a fitted effect of over 35% in size)
Summary of the method: as §1

[4] = Quantitative High-Throughput drug screen in 47 multiple myeloma cell lines against the NCATS MIPE library collection: JIM1_ECACC cell viability assay (AID 1918964)
Summary of the method: (§2)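 CellTiter-Glo luminescence (ATP) after 48 h compound exposure, 37C/5% CO2; 500 cells/well; MIPE 4.0 approved/investigational drugs pinned in; DMSO = 100%, media only = 0% viability.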

[5] = Quantitative High-Throughput drug screen in 47 multiple myeloma cell lines against the NCATS MIPE library collection: INA6_PLB cell viability assay (AID 1918965; also: nearly all actives have a fitted effect of over 55% in size)
Summary of the method: (§3)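 Luminescent ATP measurement with CellTiter-Glo gives viability, scaled between DMSO-only wells (100%) and media-only wells (0%). Cells, 500 per well, faced library compounds for 48 hours at 37C.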

[6] = Quantitative High-Throughput drug screen in 47 multiple myeloma cell lines against the NCATS MIPE library collection: JJN3_DSMZ cell viability assay (AID 1918966; also: nearly all actives have a fitted effect of over 50% in size)
Summary of the method: as §2

[7] = Quantitative High-Throughput drug screen in 47 multiple myeloma cell lines against the NCATS MIPE library collection: H1112_PLB cell viability assay (AID 1918967; also: nearly all actives have a fitted effect of over 30% in size)
Summary of the method: as §2

[8] = Quantitative High-Throughput drug screen in 47 multiple myeloma cell lines against the NCATS MIPE library collection: Karpas25_ECACC cell viability assay (AID 1918968; also: nearly all actives have a fitted effect of over 35% in size)
Summary of the method: as §2

[9] = Quantitative High-Throughput drug screen in 47 multiple myeloma cell lines against the NCATS MIPE library collection: KMS27_JCRB cell viability assay (AID 1918970); also: nearly all actives have a fitted effect of over 30% in size
Summary of the method: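 CellTiter-Glo luminescence after 48 h drug exposure at 37 °C; 500 cells/well, 1536-well format, pin-tool compound addition; DMSO = 100%, media-only = 0% viability.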

[10] = Quantitative High-Throughput drug screen in 47 multiple myeloma cell lines against the NCATS MIPE library collection: Karpas417_ECACC cell viability assay (AID 1918961); details: Karpas417 myeloma viability, CellTiter-Glo ATP luminescence, 48 h; viability (% of DMSO): at 45.8 µM (top of the series)
Summary of the method: as §3
Potency is read from the fitted curve at half-maximal effect.

SMILES	Potency [1]	Potency [2]	Potency [3]	Potency [4]	Potency [5]	Potency [6]	Potency [7]	Potency [8]	Potency [9]	Potency [10]
COc1cc2nc(-c3ccc(N4CCN(C)CC4)cc3)nc(NCCN3CCOCC3)c2cc1OC	0.0469 µM (active)	0.235 µM (active)	0.148 µM (active)	0.166 µM (active)	0.0372 µM (active)	0.0148 µM (active)	1.48 µM (active)	0.0105 µM (active)	0.0332 µM (active)	–
Cc1[nH]c(C=C2C(=O)Nc3ccc(S(=O)(=O)Cc4c(Cl)cccc4Cl)cc32)c(C)c1C(=O)N1CCC[C@H]1CN1CCCC1	18.7 µM (active)	8.33 µM (active)	18.7 µM (active)	7.43 µM (active)	3.32 µM (active)	23.5 µM (active)	14.8 µM (active)	2.96 µM (active)	2.64 µM (active)	–
O=C(Nc1ccccc1-c1cn2c(CN3CCNCC3)csc2n1)c1cnc2ccccc2n1	inactive	8.33 µM (active)	33.2 µM (active)	2.96 µM (active)	9.35 µM (active)	9.35 µM (active)	9.35 µM (active)	5.9 µM (active)	inactive	–
NC(=O)c1ccc2nc(-c3ccc(Oc4ccc(Cl)cc4)cc3)[nH]c2c1	0.469 µM (active)	0.0083 µM (active)	0.105 µM (active)	–	0.0209 µM (active)	–	–	4.69 µM (active)	–	0.187 µM (active)
O=c1c(O)c(-c2ccc(O)cc2)oc2cc(O)cc(O)c12	16.6 µM (active)	–	–	–	16.6 µM (active)	–	20.9 µM (active)	9.35 µM (active)	–	16.6 µM (active)
CC1(C)CCC[C@@]2(C)[C@@H]1CC[C@@]1(C)OC(=O)C[C@H]21	inactive	inactive	inactive	inactive	inactive	inactive	inactive	inactive	–	–
NS(=O)(=O)c1cccc2c1C(=O)c1cccc(O)c1C2=O	0.264 µM (active)	0.662 µM (active)	0.187 µM (active)	0.209 µM (active)	0.148 µM (active)	0.264 µM (active)	0.526 µM (active)	0.132 µM (active)	0.209 µM (active)	0.148 µM (active)
CN(C)Cc1ccc(-c2nc3cccc4c3n2CCNC4=O)cc1	18.7 µM (active)	11.8 µM (active)	20.9 µM (active)	11.8 µM (active)	16.6 µM (active)	18.7 µM (active)	20.9 µM (active)	23.5 µM (active)	20.9 µM (active)	14.8 µM (active)
Cc1c(O)cccc1C(=O)N[C@@H](CSc1ccccc1)[C@H](O)CN1C[C@H]2CCCC[C@@H]2C[C@@H]1C(=O)NC(C)(C)C	18.7 µM (active)	18.7 µM (active)	20.9 µM (active)	9.35 µM (active)	23.5 µM (active)	18.7 µM (active)	–	–	–	–
CC(C)C(=O)Oc1ccc(CO)cc1[C@H](CCN(C(C)C)C(C)C)c1ccccc1	inactive	–	inactive	inactive	–	–	inactive	inactive	inactive	inactive
Cc1c[nH]c(C=C2C(=O)Nc3ccccc32)c1CCC(=O)O	18.7 µM (active)	–	–	–	–	–	–	–	–	–
Cc1ccc(F)c(NC(=O)Nc2ccc(-c3cccc4[nH]nc(N)c34)cc2)c1	4.18 µM (active)	8.33 µM (active)	7.43 µM (active)	1.87 µM (active)	16.6 µM (active)	18.7 µM (active)	10.5 µM (active)	–	–	–
COc1cc2ncnc(Nc3ccc(F)c(Cl)c3)c2cc1OCCCN1CCOCC1	8.55 µM (active)	3.4 µM (active)	13.6 µM (active)	5.4 µM (active)	5.4 µM (active)	42.9 µM (active)	–	–	13.6 µM (active)	–
Cc1ccn(-c2ccc(-c3ncco3)cc2)c(=O)c1-c1ccc2nc(N)ncc2c1	13.2 µM (active)	–	10.5 µM (active)	–	0.662 µM (active)	–	inactive	–	–	5.26 µM (active)
N#C[C@H]1C[C@H]2C[C@@H]2N1C(=O)[C@@H](N)C12CC3CC(CC(O)(C3)C1)C2	inactive	inactive	inactive	inactive	–	–	–	–	–	–
Cc1ccc(C(=O)Nc2cccc(C(F)(F)F)c2)cc1Nc1nc(-c2cccnc2)nc2c1cnn2C	inactive	13.2 µM (active)	10.5 µM (active)	inactive	11.8 µM (active)	18.7 µM (active)	–	13.2 µM (active)	inactive	–
O=c1cc(N2CCOCC2)oc2c(-c3cccc4c3sc3ccccc34)cccc12	5.9 µM (active)	5.9 µM (active)	3.32 µM (active)	2.96 µM (active)	2.96 µM (active)	14.8 µM (active)	–	4.18 µM (active)	18.7 µM (active)	–
O=C(NCc1ccccc1)c1csc(Nc2ccncn2)n1	9.35 µM (active)	20.9 µM (active)	14.8 µM (active)	6.62 µM (active)	11.8 µM (active)	16.6 µM (active)	–	–	–	–
